# Laboratory results taken from PubChem BioAssay AID1379 (National Center for Advancing Translational Sciences (NCATS), 2008).
# Out of some 200,000 compounds screened, about 560 (0.28%) were called active. The call rests on the fitted dose curve; in most records, active means well fitted inhibition curve with a large enough effect; inconclusive means small, poorly fitted or top-dose-only effect; inactive means flat fitted curve, though single readings scatter. What follows is part of a selection rich in actives, with near analogues and random picks from the rest. Entries that show only a call come without a potency.
# Molecular target: Luciferin 4-monooxygenase (Photuris pensylvanica) (UniProt Q27757)
# Test: Counterscreen for Luciferase (Kinase-Glo TM) Inhibition; further: nearly all actives have a fitted effect of over 60% in size
# Details: ATP luminescence, 8 min; series mostly up to 38.3 µM
# Method: NCGC Assay Overview: NIH Molecular Libraries Screening Centers Network [MLSCN] NIH Chemical Genomics Center [NCGC] MLSCN Grant: None Luciferase (Kinase-Glo, Promega Corporation) was assayed for its ability to generate light using ATP and luciferin as substrates. The ATP concentration in the assay (10 uM) was within the linear range of enzyme activity for the assay conditions used.
# NCGC Assay Protocol Summary: Four uL of substrate mix (final concentration, 50 mM imidazole pH 7.2, 50 mM KCl, 7 mM MgCl2, 10 uM ATP, 0.01% Tween 20, 0.05% BSA) was dispensed into white 1536 well plates. Twenty-three nL of compound was delivered by a pin tool and 2 uL of luciferase detection mix (Kinase-Glo, Promega)) was added. Following 8-minute incubation at ambient temperature, luminescence was measured by a ViewLux (Perkin Elmer) at 5 seconds exposure/plate.
# Potency means the concentration at half of the fitted maximal effect.
SMILES,"activity change, negative = inhibition",Potency
OC[C@H]1O[C@@H](n2cnc3c(NC4CCCC4)ncnc32)[C@H](O)[C@H]1O,inactive,
CC(C)C[C@H](NC(=O)[C@H](O)[C@H](N)Cc1ccccc1)C(=O)O,inactive,
C[C@@]12CCC(=O)C=C1CC[C@H]1C2[C@@H](O)C[C@]2(C)[C@@H]1CC[C@@]2(O)C(=O)COC(=O)C1CCCC1 (some centres undefined),-5.73% [at 7.66 µM] (inactive),
COc1cc(OC)c2c(-c3cccc(-c4cccc(N)c4)c3)cc(=O)oc2c1,inactive,
CN1c2ccccc2-c2nc3ccccc3n2C1c1ccco1 (centres undefined),inactive,
COCCN1C(=O)N[C@@H](CCc2ccccc2)[C@H](C(C)=O)[C@H]1C,-8.66% [at 7.66 µM] (inactive),
CC[C@@]12C=C(/C=C/c3ccccc3)[C@](CC)(C1)[C@H](c1ccccc1)CC2=O,inactive,
O=C(O)C[C@@H]1NC(=O)[C@H](Cc2ccccc2)NC1=O,inactive,
CC(=NCc1ccco1)C1=C(O)c2ccccc2C1=O,inactive,
COc1ccc(-c2c(C)cc3oc(=O)cc(-c4ccccc4)c3c2C)cc1F,inactive,
COc1ccc(C(=O)Nc2ccc3c(c2)OCO3)cc1OC,,12.6 µM (active)
Cn1c(-c2ccco2)nc2cc3ccccc3cc21,,12.6 µM (active)
Cc1ccc(CC2(O)CCN(CCOc3ccc(O)cc3)CC2)cc1,inactive,
COC(=O)C1=C(C(=O)OC)[C@@H]2Nc3ccccc3[C@@]23C[C@@H](C(=O)OC)N(S(=O)(=O)c2ccc([N+](=O)[O-])cc2)C3=N1,-3.38% [at 7.66 µM] (inactive),
COc1cc(/C=N/NC(=O)c2ccccc2)ccc1OS(=O)(=O)c1ccccc1,inactive,
COc1ccc(C2=NOC3(CC(=O)N(c4ccc(C)cc4)C3=O)C2)cc1 (centres undefined),inactive,
CC[C@H](C)[C@@H](NC(=O)O[C@@H]1C(=O)c2cc(OC)ccc2O[C@H]1c1cccc(OC)c1)C(=O)OC,inactive,
CCn1c(/C=N/NC(=O)c2ccc(OC)cc2)nc2ccccc21,inactive,
O=C1OCCN1C(=O)[C@H]1[C@H](c2ccccc2)C(c2ccc(F)cc2)=NN1c1ccccc1,inactive,
CCc1ccc(/C=C2\SC(N3CCOCC3)=NC2=O)cc1,inactive,
CCc1ccc(-c2cc(C(=O)NCc3ccco3)c3ccccc3n2)s1,inactive,
COC(=O)CCCC1=CC2=CC(=O)C(C)(OC(=O)c3cccs3)C(=O)C2=CN1c1cccc(C#N)c1 (centres undefined),0.0108% [at 7.66 µM] (inactive),
O=C(Cc1cccs1)Nc1nnc(C2CC2)s1,inactive,
Cc1ccc(C(=O)CNc2ccc(F)cc2)cc1,inactive,

SMILES,"activity change, negative = inhibition",Potency
COc1ccc(/C=N/NC(=O)c2ccccc2)cc1OS(=O)(=O)c1ccccc1,inactive,
COC(C)C(C(=O)OCC1=CCN2CC[C@H](O)[C@@H]12)C(C)C (some centres undefined),inactive,
CCN1C(=O)N[C@@H](c2ccccc2)[C@H](C(C)=O)[C@H]1C,-7.74% [at 7.66 µM] (inactive),
N/C(=N\OC(=O)Cc1ccc([N+](=O)[O-])cc1)c1ccccn1,inactive,
COc1ccc(CCn2c(-c3ccco3)nc3nc4ccccc4nc32)cc1OC,inactive,
O=C(C[n+]1ccccc1)N/N=C/c1ccc(O)cc1,inactive,
COc1ccccc1N=Cc1c(O)c2ccccc2oc1=O,,14.1 µM (active)
COC(=O)CCCC1=CC2=CC(=O)C(C)(OC(=O)c3cccs3)C(=O)C2=CN1CC(C)C (centres undefined),-3.18% [at 7.66 µM] (inactive),
Cn1cccc1-c1nc2ccccc2n1C,inactive,
Brc1ccc(C2=NCCC(c3ccccc3)O2)cc1 (centres undefined),inactive,
CC(=O)[C@H](C(c1ccccc1)N1CCOCC1)N1CCOCC1 (some centres undefined),-6.68% [at 7.66 µM] (inactive),
COc1cc(SC)ccc1C(=O)Nc1cc(C)ccn1,inactive,
Cc1occc1C(=O)Nc1nnc(C2CCCCC2)s1,inactive,
COc1cccc([C@@H]2Oc3ccc(Br)cc3C(=O)[C@H]2OC(=O)NCCc2ccc(OC)c(OC)c2)c1,inactive,
Cc1ccsc1C(=O)OCC(=O)c1cc(C)n(CC2CCCO2)c1C (centres undefined),,12.6 µM (active)
CCCCC/C=C\C/C=C\CCCCCCCCCC(=O)O,inactive,
S=C(NCCCc1cnc[nH]1)NCCCN(Cc1ccc(Cl)c(Cl)c1)c1ccc(Br)cn1,inactive,
COc1ccc(C2CC(=O)Oc3ccc(C(C)(C)C)cc32)cc1 (centres undefined),inactive,
C=C(C)C(=O)c1ccc(F)cc1,inactive,
C/C=C1\C2C=C(C)CC1(N)c1ccc(=O)[nH]c1C2 (centres undefined),inactive,
NNc1nnc(NN)c2ccccc12,inactive,
COc1ccc(C(=O)/C=C/Nc2ccccn2)cc1,,11.2 µM (active)
CC(C)C1=CC2=CC[C@H]3[C@](C)(C(=O)O)CCC[C@]3(C)C2CC1 (some centres undefined),inactive,
COCCN1C=C2C(=O)C(C)(OC(=O)C3CCCC3)C(=O)C=C2C=C1c1ccsc1 (centres undefined),-8.74% [at 7.66 µM] (inactive),

SMILES,"activity change, negative = inhibition",Potency
CN(c1ccc2nc3ccccc3c(=O)n2n1)C1CCCCC1,,6.31 µM (active)
COC(=O)c1ccc(NCC(=O)c2ccccc2)cc1,,10 µM (active)
C=C/C1=C/Cc2ccccc2[C@H](C[N+](=O)[O-])C(C(=O)OC)(C(=O)OC)C1,inactive,
COC(=O)CCCC1=CC2=C(c3ccccc3)C(=O)C(C)(OC(=O)C3CCCC3)C(=O)C2=CN1c1ccc(OC)cc1 (centres undefined),-10.4% [at 7.66 µM] (inactive),
CC/C=C\C/C=C\C/C=C\C/C=C\C/C=C\C/C=C\CCC(=O)NC(C)C(=O)O (centres undefined),inactive,
Cc1ccsc1/C=C1\SC(N2CCOCC2)=NC1=O,,12.6 µM (active)
Cc1ccsc1C(=O)OCC(=O)c1cc2ccccc2o1,inactive,
Cc1ccc(N2CCN(C3=NC(=O)/C(=C\c4cccs4)S3)CC2)cc1,inactive,
Cc1ccnc(NC(=O)c2ccoc2C)c1,,6.31 µM (active)
CCCCCCCCCCCCCCCCO,inactive,
CC1(OC(=O)C2CCCC2)C(=O)C=C2C=C(c3ccc(C#N)cc3)OC=C2C1=O (centres undefined),inactive,
c1ccc2[nH]c(-c3nc4ccccc4[nH]3)nc2c1,,11.2 µM (active)
Brc1ccc2nc(N3CCCC3)sc2c1,inactive,
Cn1c(=O)n(C)c2cc(C(=O)Nc3ccc4c(c3)OCO4)ccc21,inactive,
COC(=O)c1ccc(NCC(=O)N2CCCCCC2)cc1,inactive,
C=CC1=C2C=C(C3CC3)N(C(CO)CO)C=C2C(=O)C(C)(OC(=O)c2ccco2)C1=O (centres undefined),-0.389% [at 7.66 µM] (inactive),
Cc1csc(-c2coc3cc(O[C@@H]4O[C@H](CO)[C@@H](O)[C@@H](O)[C@H]4O)ccc3c2=O)n1,,3.55 µM (active)
CC(=O)CC(c1ccccc1)C1C(=O)Oc2ccccc2C1=O (centres undefined),inactive,
CC(C)(C)OC(=O)NCCCCC1=CC2=CC(=O)C(C)(OC(=O)c3cccs3)C(=O)C2=CO1 (centres undefined),inactive,
Cc1cccc(N=C2NN=C(c3c[nH]c4ccccc34)CS2)c1,inactive,
CCCCC/C=C\C/C=C\CCCCCCCCCC(=O)NCC(=O)O,inactive,
O=C1CCC[C@@H]2CC(N3CCCCC3)C[C@@H]3CCN1[C@H]23 (some centres undefined),inactive,
Cc1ccc(-c2nc3ccccc3[nH]2)cc1N,,6.31 µM (active)
COC(=O)C/C=C/[C@@H](C)[C@H](NC(=O)OCC(Cl)(Cl)Cl)c1ccccc1,inactive,

SMILES,"activity change, negative = inhibition",Potency
O=C1/C(=C/c2cccs2)CCc2ccccc21,,11.2 µM (active)
CCOC(=O)C(C)Sc1nc2ccccc2c(=O)n1CC1CCCCC1 (centres undefined),inactive,
CCCCC/C=C\C[C@H](O)/C=C/C=C/C=C/[C@@H](O)CCCC(=O)O,inactive,
O=c1c(O)c(Br)ccc2c(Br)c(O)c(O)c(O)c12,inactive,
CCN(CC)c1ccc(C(=O)N/N=C/c2ccc(N3CCOCC3)cc2)cc1,inactive,
COC(=O)N/N=C/c1ccc(/C=N/NC(=O)OC)cc1,inactive,
COC(=O)C1=C(C(=O)OC)[C@@H]2N(C)c3ccccc3[C@@]23C[C@@H](C(=O)OC)N(S(=O)(=O)c2ccc(Br)cc2)C3=N1,-4.44% [at 7.66 µM] (inactive),
CCCCCCCC/C=C\CCCCCCCC(=O)NCC(=O)O,inactive,
COC(=O)C1=C(C(=O)OC)[C@@H]2N(C)c3ccccc3[C@@]23C[C@@H](C(=O)OC)N(C(C)=O)C3=N1,0.685% [at 7.66 µM] (inactive),
COC(=O)C1(C(C)=O)CC2=CC[C@H]3C(=O)N(c4ccccc4)C(=O)[C@H]3[C@@H]2Cc2ccccc2[C@@H]1C[N+](=O)[O-] (some centres undefined),inactive,
CCCCC/C=C\C/C=C\C/C=C\CCCCCCC(N)=O,inactive,
COc1cccc([C@@H]2Oc3ccc(Br)cc3C(=O)[C@H]2OC(=O)NCc2ccc3c(c2)OCO3)c1,inactive,
CC(=NCc1ccco1)c1c(C(F)(F)F)[nH]n(-c2nc3ccccc3s2)c1=O,,8.91 µM (active)
C=CCn1c(C)cc(C2=NNC(=NCC)SC2)c1C,,7.94 µM (active)
CCc1cccc(OC2OC(CO)C(O)C(O)C2NC(C)=O)c1 (centres undefined),inactive,
C=CC1=C2C=C(C3CC3)N(CC(C)C)C=C2C(=O)C(C)(OC(=O)c2ccco2)C1=O (centres undefined),-1.36% [at 7.66 µM] (inactive),
Cc1cc(C(=O)Cn2cnc3cc([N+](=O)[O-])ccc3c2=O)c(C)n1CC1CCCO1 (centres undefined),inactive,
OC[C@H]1O[C@@H](n2cnc3c(N[C@H]4CC5CCC4C5)ncnc32)[C@H](O)[C@@H]1O (some centres undefined),inactive,
CC(Nc1oc(-c2ccccc2)nc1-c1ccccc1)c1ccccc1 (centres undefined),inactive,
Cc1ccc(S(=O)(=O)N2CCC(=O)N([C@H](COCc3ccccc3)Cc3ccccc3)CC2)cc1,inactive,
C[C@H]1Cc2c(-c3ccccc3)nc3c(c2CO1)CN(C(=O)C1CC1)CC3,-7.42% [at 7.66 µM] (inactive),
CCOC(=O)C1=NO[C@@]2(C=C(Br)C(=O)[C@H]3O[C@H]32)C1,inactive,
